We go through 40 molecules from PubChem BioAssay AID1645875 (National Center for Advancing Translational Sciences (NCATS), 2021).

Several values for one entry are separate records, joined by “and”; a condition that tells them apart may be missing. Equal values may be shown once. Results filed as inconclusive are left out. Activity calls are given as the source filed them. Calls come from the whole dose curve; as a rule, active = well fitted inhibition curve with a large enough effect; inconclusive = small, poorly fitted or top-dose-only effect; inactive = no such curve, though single readings can be large or run the other way.

N-terminal Xaa-Pro-Lys N-methyltransferase 1 (Homo sapiens), sequence (Q9BV86 whole entry, looked up): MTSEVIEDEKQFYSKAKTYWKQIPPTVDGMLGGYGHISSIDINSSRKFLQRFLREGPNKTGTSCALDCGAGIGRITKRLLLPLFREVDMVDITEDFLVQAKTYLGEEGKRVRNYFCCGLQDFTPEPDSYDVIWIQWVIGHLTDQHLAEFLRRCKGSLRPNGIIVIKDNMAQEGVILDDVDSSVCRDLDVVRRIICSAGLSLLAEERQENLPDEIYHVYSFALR

This assay addresses N-terminal Xaa-Pro-Lys N-methyltransferase 1 (Homo sapiens) (UniProt Q9BV86). The assay can be described thus: Orthogonal qHTS for Inhibitors of N-terminal methyltransferase 1 (NTMT1): ThioGlo Assay. Particulars: NTMT1 SAHH-coupled ThioGlo fluorescence, 30 min; series mostly up to 84.5 µM. The text has this: Assay Submitter (PI): Rong Huang Ph.D. Purdue University, West Lafayette, IN 47907 The N-terminal methytransferase 1 is the first methyltransferase that methylates protein alpha-N-amines and plays an important role in regulating cell mitosis, chromatin interactions and DNA repair. It is observed to be over-expressed in various cancer patient tissues like malignant melanoma and colorectal cancer tissues. Knockdown of NTMT1 in cancer cells causes cell mitotic defects and enhances sensitivity to DNA damaging chemotherapeutics. […] These critical cellular processes in which NTMT1 is implicated, coupled with emerging links to cellular dysfunction, strengthen the inference that NTMT1 is a compelling novel anticancer target. Progress have been made in understanding the molecular properties of NTMT1 and the biological consequences of protein alpha-N-terminal methylation, but there are no specific small molecule probes available for NTMT1 to fully characterize its MTase activity. To address this unmet need, a panel of assay is created and established to enable quantitative high-throughput screening (qHTS) for novel, potent, and selective small molecule NTMT1 inhibitors. Two orthogonal qHTS that use different reagents (ThioGlo vs. MTaseGlo) are developed for primary robotic screening against the NCATS chemical library of more than 400,000 small molecules. Identified inhibitors are reacquired, validated, and further characterized. […] Early Translation Branch (ETB) National Center for Advancing Translational Sciences (NCATS) National Institute of Health (NIH)
Materials: NTMT1 enzyme, substrate SPKRIA, control peptide RCC1-6 is provided by the Huang laboratory. MTaseGlo Assay: PROTOCOL TABLE; SEQUENCE No. (e.g., 1, 2, 3, etc.); […] (e.g., Cells, Incubation, Reagent, etc.); VALUE; DESCRIPTION 1; Enzyme; 3 uL; Dispense enzyme mixture (final concentrations of 125 nM NTMT1) into Greiner 1536-well black / solid bottom assay plate (Greiner Bio One, Monroe, NC). 2; Compounds; 23 nL; Compounds (at various concentration) and 1uM final concentration of RCC1-6 (SPKRIA) control were transferred via a Kalypsys Pin Tool (Wako USA) equipped with a 1536-slotted pin array (Wako Automation, Richmond, VA). 3; Incubation; 1 min; Incubate at room temperature. 4; Substrate; 1 uL; Dispense 1 uL of substrate solution (100uM SAM, 10uM SAHH, 15uM ThioGlo3 final concentration) was added to the wells bringing the final assay volume to 4uL. The assay plate was covered with metal lids. 5; Detection; Fluorescence; Initial fluorescence readout (background signal) was detected using the ViewLux microplate imager with an excitation filter of 340 nm and 450 nm emission filter. 6; Incubation; 30 min; Assay plates were incubation at room temperature in the dark. 7; Detection; Fluorescence; Final fluorescence readout was detected using the ViewLux microplate imager with an excitation filter of 340 nm and 450 nm emission filter. The data was normalized to the background fluorescence.
(In qHTS, concentration-response curves come from the screen itself.)
As for `COc1cc2c(NC3CCN(CC4CCCCC4)CC3)nc(N3CCCN(C)CC3)nc2cc1OCCOCCN(C)C`, the Potency entry was “inactive”.
As to `Cc1cc(C)c2c(N)c(C(=O)NCc3ccc(Cl)cc3)sc2n1`, the Potency result is “inactive”.
In the case of `Cc1cc2c(C(C)C)c(O)c(O)c(C=O)c2c(O)c1-c1c(C)cc2c(C(C)C)c(O)c(O)c(C=O)c2c1O`, the Potency is 38.8 µM (active).
As to `CC[C@@H](C)Nc1cc(C(=O)NC2CC3CC[C@@H](C2)N3c2ccc(C(=O)C3CC3)cn2)c(C)cc1C(N)=O` (stereo not given in full), the Potency is 35 µM (active).
`COc1c(C(C)C)c(O)c(O)c2c1C(OC)[C@H]1OC(=O)[C@@]23CCCC(C)(C)[C@H]13` (stereo not given in full): the Potency was 6.1 µM (active).
With `COc1ccc(C2CC(=O)N3CN(C4CCCCC4)CSC3=C2C#N)cc1` (stereo not given), the Potency is 6.89 µM (active).
For `N#Cc1ccc(Nc2nc(-c3ccc(O)cc3O)cs2)cc1C(F)(F)F`, the Potency is 49.4 µM (active).
As for `Cc1cc2c(c(=O)[nH]1)OC(C(O)CC(C)C)O2` (stereo not given), the figure is 19.7 µM (active); as for `COc1cc2c(NC3CCN(CC4CCCCC4)CC3)nc(N3CCCN(C(C)C)CC3)nc2cc1OCCCN1CCCCC1`, 12.3 µM (active); as for `O=C([C@@H]1CCCN(c2ccc3[nH]c(C4(n5cc(Cl)cn5)CC4)nc3n2)C1)N1CCCC1`, 22.1 µM (active).
In the case of `c1cc(CN2CCCCC2)cc(OCCCNc2nc3ccccc3s2)c1`, the Potency result is “inactive”.
Turning to `Cc1ccnc(NC(=S)N2CCN(c3cc(C(F)(F)F)cc(C(F)(F)F)c3)CC2)c1`, the Potency is 4.35 µM (active).
Take `CNCCCOc1cc2nc(N3CCCN(C)CC3)nc(NC3CCN(C)CC3)c2cc1OC`: the Potency was 43.5 µM (active).
With `C[N+]1(C)CCC(OC(=O)C(c2ccccc2)c2ccccc2)CC1`, the Potency is 2.74 µM (active).
Turning to `O=C(Nc1ccccc1)c1ccc(Nc2nnc(-c3ccc(O)cc3)c3ccccc23)cc1`, the Potency is 27.8 µM (active).
Turning to `COc1c(C)c(C(=O)c2ccc(N)c(C(=O)O)c2)n2ccccc12`, the Potency was 1.97 µM (active) and 1.75 µM (active).
Consider `Cc1ccc(NC(=O)N2CCN(c3nc(N)nc4sc(-c5cccnc5)nc34)CC2)cc1`, for which the Potency was 24.8 µM (active).
Turning to `N.N.N.N.N.N.N.N.N.N.N.N.N.N.O.O.[Ru+4].[Ru+5].[Ru+5]`, the Potency was 34.5 µM (active).
For the molecule `COc1ccc(C2=Nn3c(nnc3-c3ccccc3Cl)SC2)cc1OC1CCCC1`, the Potency result is “inactive”.
Regarding `O=C(/C=C/c1ccc(O)c(O)c1)OCCc1ccccc1`, the Potency was 17.3 µM (active).
Consider `COc1cc(N2CCC(N3CCN(C)CC3)CC2)ccc1Nc1ncc(Cl)c(-c2c[nH]c3ccccc23)n1`, for which the Potency was 17.5 µM (active).
Consider `Oc1cc2c(c(Cl)c1O)CCNCC2c1ccccc1` (stereo not given), for which the Potency is 30.8 µM (active).
As for `CC[C@@H](c1ccc(F)c(F)c1)n1c(C(=O)OC)c(-c2ccno2)[nH]c1=S`, the figure is 6.98 µM (active).
Consider `COc1cc2nc(N(C)C)nc(NC3CCN(C)CC3)c2cc1OC`, for which the Potency entry was “inactive”.
Regarding `CCOc1ccccc1N1CC(c2nc3ccccc3n2CCCCOc2cc(C)ccc2C)CC1=O` (stereo not given), the Potency entry was “inactive”.
For the molecule `Cc1cnc(Nc2ccc(F)cc2Cl)nc1-c1c[nH]c(C(=O)NC(CO)c2cccc(Cl)c2)c1` (stereo not given), the Potency was 6.22 µM (active).
As to `C[C@]12CC[C@@H]3c4ccc(O)c(O)c4CC[C@H]3[C@@H]1CCC2=O`, the Potency was 17.5 µM (active).
`COc1cc2c(NC3CCN(C4CCCCC4)CC3)nc(N3CCCN(C)CC3)nc2cc1OCCCN1CCCCC1`: the Potency was 43.5 µM (active).
As for `CN=c1nc(-c2ccccc2)n(-c2ccccc2)s1`, the figure is 5.55 µM (active).
`CCN1CCCN(c2nc(NC3CCN(C(C)C)CC3)c3cc(OC)c(OCCCN4CCCCC4)cc3n2)CC1`: the Potency was 38.8 µM (active).
For `OCc1ccc(-c2ccc(-c3ccc(CO)s3)o2)s1`, the Potency was 19.2 µM (active).
For `CN(C)c1ccc(Nc2nc(N)n(C(=O)c3c(F)cccc3F)n2)cc1`, the Potency was 4.94 µM (active).
Next, `O=C(O)c1ccc(Cc2c(-c3cccc(-c4ccccc4)c3)[nH]n(-c3nc(C(=O)O)cs3)c2=O)cc1`: “inactive”; `O=C(O)c1ccnc2cc(-c3nc4ccccc4n3CCN3CCCCC3)sc12`: 55.5 µM (active).
Regarding `COc1cc(N2CCN(C(C)=O)CC2)ccc1Nc1ncc(Cl)c(Nc2ccc(N3CCN(C(C)=O)CC3)cc2OC)n1`, the Potency is 22.1 µM (active).
As to `COc1cc2c(NC3CCN(C)CC3)nc(N3CCCN(C)CC3)nc2cc1OCCCN1CCCCC1`, the Potency is 43.5 µM (active).
Take `CN(C)CCCC1(c2ccc(F)cc2)OCc2cc(C#N)ccc21` (stereo not given): the Potency result was “inactive”.
Next, `O=C(NCCN1CCCC1)c1cc(-c2ccc(CN3CCOCC3)cc2)nc2ccc(F)cc12`: 24.1 µM (active); `COc1ccc2nc(-c3cc(OC)c(OC)c(OC)c3)cc(C(=O)NCC(=O)Nc3ccc(C(C)=O)cc3)c2c1`: 31.2 µM (active); `COc1ccnc(NC(=S)N2CCN(c3cccc(Cl)c3Cl)CC2)c1`: 3.88 µM (active).
